# Source: publication PMC5540273 (PLoS ONE, 2017)
# System: DDR1
# Settings: concentration: 1 μM,replicates: in singlicate; n = 1
# 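Also: KINOMEscan kinase panel screen.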
row,Structure (SMILES),%Inh
1,CCn1c(-c2nonc2N)nc2cncc(Br)c21 [SB-738004],0%
2,O=C1NCCc2[nH]c(-c3ccncc3)cc21,17%
3,FC(F)(F)c1cc(Br)cc(Nc2nccc(-c3cnn4ncccc34)n2)c1 [GW810578],0%
4,COc1cccc(OC)c1C(=O)Nc1cccc(-c2nn3ccccc3c2-c2ccnc(Nc3cccc(F)c3)n2)c1 [GSK361065],99.3%
5,C[C@@H](Oc1cc(-n2cnc3cc(-c4ccncc4)ccc32)sc1C(N)=O)c1ccccc1Cl [GSK479719],0%
6,NC(=O)c1ccc(-c2cc3ncnc(SCC(=O)O)c3s2)cc1,0%
7,CC(C)S(=O)(=O)N1CCN(Cc2ccc3c(c2)nc(NC(=O)c2ccsc2)n3C[C@H](O)c2ccccc2)CC1 [GW635815],46%
8,COc1cc2nccc(Nc3ccc(Oc4ccccc4)cc3)c2cc1OC.Cl [GI261656],0%
9,CS(=O)c1ccc(-c2coc3ccc(-c4n[nH]c(=O)o4)cc23)cc1 (centres unmarked),0%
10,OCCn1cc(-c2cnc3nnn(Cc4ccc5ncccc5c4)c3n2)cn1,0%
11,COC(=O)c1cccc(NC(=O)NC2CCN(c3ccnc(Nc4cc(OC)c(OC)c(OC)c4)n3)C2)c1 (centres unmarked) [GSK1379767],13%
12,O=c1[nH]cc(-c2ccc(O)cc2)c2sc(-c3ccncc3)cc12 [GSK1033723],0%
13,COc1cc2ncn(-c3cc(OCC4CCCCC4)c(C(N)=O)s3)c2cc1OC [GSK204559],0%
14,Cc1cccc(-c2nc(Nc3ccncc3)c3sccc3n2)n1 [GW869641],55%
15,O=C(Nc1ccc(Oc2ccc3nc(NC(=O)C4CC4)cn3n2)c(F)c1)c1cccn(-c2ccccc2)c1=O,99.1%
16,COC(=O)Nc1nc2cc(Oc3ccc(NC(=O)Nc4cc(C(F)(F)F)ccc4Cl)cc3)ccc2[nH]1.Cl [GW697465],100%
17,Cc1ccc(C(=O)Nc2ccc(Oc3ccc4nc(NC(=O)C5CC5)cn4c3)c(F)c2)c(=O)n1-c1ccccc1,98.2%
18,NC(=O)Nc1sc(-c2ccc(F)cc2)cc1C(N)=O [GW789449],11%
19,C[C@@H]1CNc2c(sc3ccc4nc(-c5ccncc5)ccc4c23)C(=O)N1,0%

row,Structure (SMILES),%Inh
1,CCN1CCN(CCCC(=O)Nc2n[nH]c3nc(-c4ccc(O)cc4)c(Br)cc23)CC1 [SB-731579],38%
2,C[C@@H]1CNc2c(sc3ccc4nc(-c5ccc(O)cc5)ccc4c23)C(=O)N1,0%
3,Nc1nccc(-c2ccc3c(N)n[nH]c3c2)n1 [GSK1034945],0%
4,c1ccc(Oc2ccc(Nc3ccnc4ccc(-c5ccccn5)cc34)cc2)cc1 [GW407034],14%
5,CC(C(=O)NC1CCN(c2ccnc(Nc3ccc(F)cc3)n2)C1)c1ccc(Cl)cc1 (centres unmarked) [GSK1379713],14%
6,CCn1c(-c2nonc2N)nc2cncc(CNC3CCNCC3)c21.Cl [SB-747651],19%
7,CN1CCN(CCCNc2nccc(-c3c(-c4ccc(F)cc4)nn4cc(C(N)=O)ccc34)n2)CC1 [GW622475],100%
8,COc1cccc(CNC(=O)NC2CCN(c3ccnc(Nc4cc(OC)c(OC)c(OC)c4)n3)C2)c1 (centres unmarked) [GSK1379765],1%
9,Cn1ccc2ncnc(Oc3ccc(NC(=O)Nc4cccc(C(F)(F)F)c4)c(F)c3)c21,96.9%
10,CC(=O)c1c(-c2ccncc2)[nH]c(-c2ccncc2)c1C [GW493036],67%
11,CCOC(=O)N1CCC(n2cnc(-c3ccc(F)cc3)c2-c2ccnc(N)n2)CC1 [SB-219952],83%
12,C[C@@H](Oc1cc(-n2cnc3ccc(-c4ccncc4)cc32)sc1C(N)=O)c1ccccc1Cl [GSK483724],37%
13,CN(c1ccc2c(c1)nc(NCc1ccc(F)cc1)n2C)c1ccnc(Nc2ccc(CS(C)(=O)=O)cc2)n1.Cl [GW813244],98.4%
14,COc1cccc(C2=C(Nc3cccc(Cl)c3)C(=O)NC2=O)c1 [SB-341556],16%
15,O=C(Nc1cccc(Oc2ccc3nccn3n2)c1)Nc1cccc(C(F)(F)F)c1,99.3%
16,O=C(NOCC1CC1)c1cc(Br)c(F)c(F)c1Nc1ccc(I)cc1Cl,0%
17,CN1CCN(CCNc2nc3cc(Oc4ccc(NC(=O)Nc5cc(C(F)(F)F)ccc5F)cc4)ccc3[nH]2)CC1.Cl.Cl [GW768504],96.9%
18,N#Cc1cccc(C(=O)NC2CCN(c3ccnc(Nc4ccc(F)cc4)n3)C2)c1 (centres unmarked) [GSK1379708],0%

# System: DDR2
# Settings: concentration: 1 μM,replicates: in singlicate; n = 1
row,Structure (SMILES),%Inh
1,CCn1c(-c2nonc2N)nc2cncc(Br)c21 [SB-738004],39%
2,O=C1NCCc2[nH]c(-c3ccncc3)cc21,0%
3,FC(F)(F)c1cc(Br)cc(Nc2nccc(-c3cnn4ncccc34)n2)c1 [GW810578],16%
4,COc1cccc(OC)c1C(=O)Nc1cccc(-c2nn3ccccc3c2-c2ccnc(Nc3cccc(F)c3)n2)c1 [GSK361065],57%
5,C[C@@H](Oc1cc(-n2cnc3cc(-c4ccncc4)ccc32)sc1C(N)=O)c1ccccc1Cl [GSK479719],0%
6,NC(=O)c1ccc(-c2cc3ncnc(SCC(=O)O)c3s2)cc1,9%
7,CC(C)S(=O)(=O)N1CCN(Cc2ccc3c(c2)nc(NC(=O)c2ccsc2)n3C[C@H](O)c2ccccc2)CC1 [GW635815],19%
8,COc1cc2nccc(Nc3ccc(Oc4ccccc4)cc3)c2cc1OC.Cl [GI261656],22%
9,CS(=O)c1ccc(-c2coc3ccc(-c4n[nH]c(=O)o4)cc23)cc1 (centres unmarked),15%
10,OCCn1cc(-c2cnc3nnn(Cc4ccc5ncccc5c4)c3n2)cn1,4%
11,COC(=O)c1cccc(NC(=O)NC2CCN(c3ccnc(Nc4cc(OC)c(OC)c(OC)c4)n3)C2)c1 (centres unmarked) [GSK1379767],55%
12,O=c1[nH]cc(-c2ccc(O)cc2)c2sc(-c3ccncc3)cc12 [GSK1033723],25%
13,COc1cc2ncn(-c3cc(OCC4CCCCC4)c(C(N)=O)s3)c2cc1OC [GSK204559],0%
14,Cc1cccc(-c2nc(Nc3ccncc3)c3sccc3n2)n1 [GW869641],66%
15,O=C(Nc1ccc(Oc2ccc3nc(NC(=O)C4CC4)cn3n2)c(F)c1)c1cccn(-c2ccccc2)c1=O,100%
16,COC(=O)Nc1nc2cc(Oc3ccc(NC(=O)Nc4cc(C(F)(F)F)ccc4Cl)cc3)ccc2[nH]1.Cl [GW697465],98.3%
17,Cc1ccc(C(=O)Nc2ccc(Oc3ccc4nc(NC(=O)C5CC5)cn4c3)c(F)c2)c(=O)n1-c1ccccc1,100%
18,NC(=O)Nc1sc(-c2ccc(F)cc2)cc1C(N)=O [GW789449],39%
19,C[C@@H]1CNc2c(sc3ccc4nc(-c5ccncc5)ccc4c23)C(=O)N1,0%

row,Structure (SMILES),%Inh
1,CCN1CCN(CCCC(=O)Nc2n[nH]c3nc(-c4ccc(O)cc4)c(Br)cc23)CC1 [SB-731579],41%
2,C[C@@H]1CNc2c(sc3ccc4nc(-c5ccc(O)cc5)ccc4c23)C(=O)N1,16%
3,Nc1nccc(-c2ccc3c(N)n[nH]c3c2)n1 [GSK1034945],0%
4,c1ccc(Oc2ccc(Nc3ccnc4ccc(-c5ccccn5)cc34)cc2)cc1 [GW407034],0%
5,CC(C(=O)NC1CCN(c2ccnc(Nc3ccc(F)cc3)n2)C1)c1ccc(Cl)cc1 (centres unmarked) [GSK1379713],11%
6,CCn1c(-c2nonc2N)nc2cncc(CNC3CCNCC3)c21.Cl [SB-747651],25%
7,CN1CCN(CCCNc2nccc(-c3c(-c4ccc(F)cc4)nn4cc(C(N)=O)ccc34)n2)CC1 [GW622475],82%
8,COc1cccc(CNC(=O)NC2CCN(c3ccnc(Nc4cc(OC)c(OC)c(OC)c4)n3)C2)c1 (centres unmarked) [GSK1379765],19%
9,Cn1ccc2ncnc(Oc3ccc(NC(=O)Nc4cccc(C(F)(F)F)c4)c(F)c3)c21,100%
10,CC(=O)c1c(-c2ccncc2)[nH]c(-c2ccncc2)c1C [GW493036],0%
11,CCOC(=O)N1CCC(n2cnc(-c3ccc(F)cc3)c2-c2ccnc(N)n2)CC1 [SB-219952],60%
12,C[C@@H](Oc1cc(-n2cnc3ccc(-c4ccncc4)cc32)sc1C(N)=O)c1ccccc1Cl [GSK483724],8%
13,CN(c1ccc2c(c1)nc(NCc1ccc(F)cc1)n2C)c1ccnc(Nc2ccc(CS(C)(=O)=O)cc2)n1.Cl [GW813244],100%
14,COc1cccc(C2=C(Nc3cccc(Cl)c3)C(=O)NC2=O)c1 [SB-341556],0%
15,O=C(Nc1cccc(Oc2ccc3nccn3n2)c1)Nc1cccc(C(F)(F)F)c1,97.8%
16,O=C(NOCC1CC1)c1cc(Br)c(F)c(F)c1Nc1ccc(I)cc1Cl,22%
17,CN1CCN(CCNc2nc3cc(Oc4ccc(NC(=O)Nc5cc(C(F)(F)F)ccc5F)cc4)ccc3[nH]2)CC1.Cl.Cl [GW768504],99.2%
18,N#Cc1cccc(C(=O)NC2CCN(c3ccnc(Nc4ccc(F)cc4)n3)C2)c1 (centres unmarked) [GSK1379708],0%
